Our source for the outcome and Potency values is PubChem BioAssay (NCATS).

For experiment [1], the target named is Protein phosphatase 1D (Homo sapiens) (UniProt O15297). As to the kind of experiment: Rhodamine-PBP qHTS Assay for Modulators of WT P53-Induced Phosphatase 1 (WIP1) (AID 1347425). In short, it runs like this:
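WIP1 (5 nM final) was preincubated with compound for 1 hour at room temperature. It then dephosphorylated 10 uM VEPPL-pS-QETFS peptide in Tris-HCl pH 7.5 with 30 mM MgCl2. Released Pi was detected by 10 uM Rh-PBP fluorescence (ex 525/em 598 nm) read at 1-min intervals for 11 min, as delta f1 - f0.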
On the technique in general: In qHTS, concentration-response curves come from the screen itself.

Experiment [2] in a line: Validation qHTS assay for inhibitors of Activation Induced Cytidine Deaminase (AID): UDG Counterscreen signal (AID 1347427). In short, it runs like this:
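Fluorescence at 560 nm excitation, 665 nm emission reports UDG signal after 250 mM NaOH (2x) addition and 30 min. Enzymes (AID 1 uM, UDG 2 U/mL, at 4/3x) preincubated 10 min with compound, then 4 h with 4x 250 nM DJC20/DJC23 substrate at room temperature.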

Experiment [3] deals with Single-stranded DNA cytosine deaminase (Homo sapiens) (UniProt Q9GZX7). Kind of experiment: Validation qHTS assay for inhibitors of Activation Induced Cytidine Deaminase (AID): AID signal (AID 1347429). In short, it runs like this:
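AID+UDG coupled FRET deamination; cpds up to 114 uM final; DJC20/DJC23 substrate, 4 hr RT; NaOH stop, 30 min RT; read Ex 540/Em 590.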

For experiment [4], the target named is Calcium and integrin-binding protein 1 (Homo sapiens) (UniProt Q99828). As to the kind of experiment: Validation qHTS for Identification of Calcium Integrin Binding protein 1 (CIB1) Competitor (AID 1508618). In short, it runs like this:
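Fluorescence polarization with 1 uM CIB1-GST and 100 nM FITC-alphaIIb peptide in HEPES pH 7.4, NaCl, 5 mM CaCl2, Tween20. Compounds at up to 114 uM final, preincubated with protein 15 min; read after 15 min more at RT.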

A short description of experiment [5]: Primary qHTS for small molecule stabilizers of the endoplasmic reticulum resident proteome: Secreted ER Calcium Modulated Protein (SERCaMP) assay (AID 1508630). In short, it runs like this:
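The SH-SY5Y reporter protocol was run at 3 concentrations up to 38.3 uM (primary) or 11 concentrations (follow-up): 16 h compound, 100 nM thapsigargin for 4 h, then extracellular luciferase luminescence.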

In the next experiment the target is Papain (Carica papaya) (UniProt P00784). Kind of experiment: Primary qHTS assay for inhibitors of the protease papain (AID 1645873).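 Note: papain turnover of Z-FR-AMC read as the AMC fluorescence gain over 10 min; series mostly up to about 50 µM.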
Papain (Carica papaya), sequence (P00784 whole entry, looked up): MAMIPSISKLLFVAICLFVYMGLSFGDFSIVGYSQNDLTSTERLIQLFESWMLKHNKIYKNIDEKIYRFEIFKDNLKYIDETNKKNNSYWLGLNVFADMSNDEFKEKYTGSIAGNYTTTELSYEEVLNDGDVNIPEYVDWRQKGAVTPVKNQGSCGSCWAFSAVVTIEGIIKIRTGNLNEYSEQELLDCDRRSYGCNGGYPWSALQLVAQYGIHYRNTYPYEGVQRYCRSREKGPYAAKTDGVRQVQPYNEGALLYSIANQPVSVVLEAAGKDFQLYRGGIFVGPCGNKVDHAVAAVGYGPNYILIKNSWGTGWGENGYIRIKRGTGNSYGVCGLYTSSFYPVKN
Experiment [6] is described as follows: Primary qHTS for inhibitors of La Crosse Virus (LACV) - induced cell death in SH-SY5Y cells (AID 1508616).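 Note: top concentration of the series differs between compounds; higher means more rescue of cells from virus-induced death.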 In short, it runs like this:
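Cytopathicity rescue screen: compounds pinned onto SH-SY5Y cells, which are then infected with LACV (MOI 0.01) and held 6 days at 37C. Percent activity is scaled between infected DMSO control and uninfected DMSO control.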

Experiment [7] deals with N-terminal Xaa-Pro-Lys N-methyltransferase 1 (Homo sapiens) (UniProt Q9BV86). As to the kind of experiment: Confirmatory qHTS for Inhibitors of N-terminal methyltransferase 1 (NTMT1): MTaseGlo Assay (AID 1645874).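 Note: luminescence from SAH made as NTMT1 methylates SPKRIA peptide using SAM; series mostly up to about 100 µM; nearly all actives have a fitted effect of over 65% in size.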 In short, it runs like this:
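Inhibition was derived from luminescence after SAH-to-ATP conversion, scaled between no-enzyme and DMSO wells, then fitted by 4-parameter Hill. Conditions: 125 nM NTMT1, 100 uM SAM, 1 uM SPKRIA, 30 min RT.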

Experiment [8] deals with Rap guanine nucleotide exchange factor 3 (Homo sapiens) (UniProt O95398). Kind of experiment: Confirmatory qHTS for agonist of cAMP-regulated guanine nucleotide exchange factor 3 (EPAC1) (AID 1645881).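 Note: EPAC1 catalysed release of BODIPY-GDP from Rap1B seen as fluorescence loss; nearly all actives have a fitted effect of over 75% in size.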
Rap guanine nucleotide exchange factor 3 (Homo sapiens), sequence (O95398 whole entry, looked up): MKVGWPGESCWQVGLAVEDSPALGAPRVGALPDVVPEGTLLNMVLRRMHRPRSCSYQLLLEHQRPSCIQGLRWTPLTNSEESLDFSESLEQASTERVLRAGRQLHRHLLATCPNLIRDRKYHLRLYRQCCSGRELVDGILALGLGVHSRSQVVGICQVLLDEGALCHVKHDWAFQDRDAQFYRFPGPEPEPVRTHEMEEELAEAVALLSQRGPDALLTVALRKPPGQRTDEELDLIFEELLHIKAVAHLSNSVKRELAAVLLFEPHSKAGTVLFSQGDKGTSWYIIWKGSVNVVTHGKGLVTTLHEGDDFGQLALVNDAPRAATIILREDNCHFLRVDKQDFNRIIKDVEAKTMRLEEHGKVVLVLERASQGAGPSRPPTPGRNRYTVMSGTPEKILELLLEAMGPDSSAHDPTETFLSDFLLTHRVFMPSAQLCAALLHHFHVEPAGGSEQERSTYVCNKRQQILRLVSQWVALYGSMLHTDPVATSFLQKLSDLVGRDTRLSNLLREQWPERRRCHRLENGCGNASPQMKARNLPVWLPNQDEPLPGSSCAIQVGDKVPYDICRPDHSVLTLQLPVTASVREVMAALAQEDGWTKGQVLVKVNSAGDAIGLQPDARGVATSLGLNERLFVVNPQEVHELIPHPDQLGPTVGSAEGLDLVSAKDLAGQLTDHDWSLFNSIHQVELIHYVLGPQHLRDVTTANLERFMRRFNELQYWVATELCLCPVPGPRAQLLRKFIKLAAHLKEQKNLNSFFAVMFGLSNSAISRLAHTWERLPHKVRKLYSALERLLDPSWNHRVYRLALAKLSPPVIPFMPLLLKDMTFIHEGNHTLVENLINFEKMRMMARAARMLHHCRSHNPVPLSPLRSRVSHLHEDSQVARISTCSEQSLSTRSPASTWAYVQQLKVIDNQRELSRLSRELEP
The target of experiment [9] is Rap guanine nucleotide exchange factor 4 (Homo sapiens) (UniProt Q8WZA2). As to the kind of experiment: Confirmatory qHTS for agonist of cAMP-regulated guanine nucleotide exchange factor 4 (EPAC2) (AID 1645884).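 Note: nucleotide exchange releases bodipy-GDP from Rap1 and this lowers its fluorescence; nearly all actives have a fitted effect of over 65% in size.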
Rap guanine nucleotide exchange factor 4 (Homo sapiens), sequence (Q8WZA2 whole entry, looked up): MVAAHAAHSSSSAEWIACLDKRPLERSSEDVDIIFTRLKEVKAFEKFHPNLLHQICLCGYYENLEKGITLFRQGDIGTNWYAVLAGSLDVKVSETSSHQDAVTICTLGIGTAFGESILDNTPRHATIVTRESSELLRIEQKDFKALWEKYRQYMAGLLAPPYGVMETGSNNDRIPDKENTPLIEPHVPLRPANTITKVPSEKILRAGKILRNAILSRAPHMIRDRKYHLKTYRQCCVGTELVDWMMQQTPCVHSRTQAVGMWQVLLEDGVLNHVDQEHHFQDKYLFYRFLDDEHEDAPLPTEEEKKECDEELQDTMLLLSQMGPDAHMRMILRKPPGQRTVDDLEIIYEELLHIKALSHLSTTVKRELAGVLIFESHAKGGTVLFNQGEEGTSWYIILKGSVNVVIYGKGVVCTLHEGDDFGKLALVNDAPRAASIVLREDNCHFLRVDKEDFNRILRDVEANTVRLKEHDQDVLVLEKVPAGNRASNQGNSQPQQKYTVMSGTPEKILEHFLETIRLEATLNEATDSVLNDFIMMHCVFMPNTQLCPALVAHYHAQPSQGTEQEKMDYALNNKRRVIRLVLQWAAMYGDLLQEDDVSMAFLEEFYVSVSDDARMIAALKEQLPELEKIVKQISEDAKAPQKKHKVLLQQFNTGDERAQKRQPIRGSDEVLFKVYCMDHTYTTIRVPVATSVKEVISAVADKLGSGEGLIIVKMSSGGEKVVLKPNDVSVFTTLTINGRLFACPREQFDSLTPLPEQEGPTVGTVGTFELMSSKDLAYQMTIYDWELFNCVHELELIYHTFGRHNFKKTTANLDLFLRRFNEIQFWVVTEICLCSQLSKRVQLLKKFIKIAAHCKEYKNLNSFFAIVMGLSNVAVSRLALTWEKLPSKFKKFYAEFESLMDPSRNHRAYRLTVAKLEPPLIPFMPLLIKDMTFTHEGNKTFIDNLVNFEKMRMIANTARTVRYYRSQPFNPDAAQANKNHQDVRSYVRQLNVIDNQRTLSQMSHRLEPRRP
The target of experiment [10] is Rap guanine nucleotide exchange factor 3 (Homo sapiens) (UniProt O95398). Kind of experiment: Counterscreen qHTS for antagonist of cAMP-regulated guanine nucleotide exchange factor 3 (EPAC1) (AID 1645888). In short, it runs like this:
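Measured: fluorescence of BODIPY-GDP bound to Rap1B, which falls as exchange proceeds. Conditions include 50 uM competing GDP, 5 and 30 min reads, and a later cAMP challenge for antagonist detection.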
(In general: The purpose of a counterscreen is to sort out artefacts and off-target activity.)

The target is the same in experiment [11]. As to the kind of experiment: Confirmatory qHTS for antagonist of cAMP-regulated guanine nucleotide exchange factor 3 (EPAC1) (AID 1645880). Note: potency is the fitted concentration of half-maximal effect; nearly all actives have a fitted effect of over 55% in size. In short, it runs like this: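 Released BODIPY-GDP fluoresces less than Rap1-bound BODIPY-GDP; the signal is followed at 480/540 nm at 5-min intervals over 30 min, after 5 min at room temperature. Reactions contain 100 nM EPAC1, 250 nM RAP1B-BODIPY-GDP and 50 uM GDP; results are normalized to ATA and DMSO.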

Experiment [12] deals with Rap guanine nucleotide exchange factor 4 (Homo sapiens) (UniProt Q8WZA2). As to the kind of experiment: Confirmatory qHTS for antagonist of cAMP-regulated guanine nucleotide exchange factor 4 (EPAC2) (AID 1645885). Note: potency is the fitted concentration of half-maximal effect; nearly all actives have a fitted effect of over 25% in size.
The target in experiment [13] is Cytochrome P450 2C9 (Homo sapiens) (UniProt P11712). Kind of experiment: Cytochrome P450 family 2 subfamily C member 9 (CYP2C9) small molecule antagonists: luciferase biochemical (cell-free) qHTS assay (AID 1645842; active = well fitted curve in the direction sought with a large enough effect in the repeat runs; an effect the other way counts as inactive or inconclusive; note: nearly all actives have a fitted effect of over 55% in size; note: potency is the fitted concentration of half-maximal effect). In short, it runs like this: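 P450-Glo CYP2C9 system: proluciferin substrate with enzyme in mix containing 0.4% BSA, 10 min at room temperature, then NADPH regeneration solution added and incubated 1 h at 37C. Detection reagent stopped reaction; luminescence read after 20 min as RLU.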
Cytochrome P450 2C9 (Homo sapiens), sequence (P11712 whole entry, looked up): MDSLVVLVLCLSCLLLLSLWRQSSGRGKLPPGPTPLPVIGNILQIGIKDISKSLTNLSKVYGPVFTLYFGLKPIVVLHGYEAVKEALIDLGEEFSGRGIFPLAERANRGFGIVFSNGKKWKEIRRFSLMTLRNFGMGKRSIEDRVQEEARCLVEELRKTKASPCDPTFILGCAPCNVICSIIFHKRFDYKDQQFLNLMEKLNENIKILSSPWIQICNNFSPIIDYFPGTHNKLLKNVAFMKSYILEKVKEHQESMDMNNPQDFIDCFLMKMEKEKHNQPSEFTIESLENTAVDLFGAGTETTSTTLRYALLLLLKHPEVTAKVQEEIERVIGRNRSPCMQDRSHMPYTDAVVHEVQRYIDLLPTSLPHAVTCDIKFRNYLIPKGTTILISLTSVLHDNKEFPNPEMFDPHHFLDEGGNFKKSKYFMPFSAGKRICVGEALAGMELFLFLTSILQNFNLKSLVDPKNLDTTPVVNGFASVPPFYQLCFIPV

For experiment [14], the target named is Calcium and integrin-binding protein 1 (Homo sapiens) (UniProt Q99828). Kind of experiment: Primary qHTS for Identification of Calcium Integrin Binding Protein 1 (CIB1) Competitor (AID 1508620).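 Note: GST tagged CIB1 binding a fluorescein labelled alphaIIb integrin peptide tracer; top concentration of the series differs between compounds.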 In short, it runs like this:
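Fluorescence polarization competition: CIB1-GST (1 uM final) preincubated with compound 15 min at room temperature, then FITC-labeled alphaIIb peptide (100 nM final) added for another 15 min. Polarization read at Ex 480/Em 540.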

For experiment [15], the target named is Cytochrome P450 2D6 (Homo sapiens) (UniProt P10635). Kind of experiment: Cytochrome P450 family 2 subfamily D member 6 (CYP2D6) small molecule antagonists: luciferase biochemical (cell-free) qHTS assay (AID 1645840; active = well fitted curve in the direction sought with a large enough effect in the repeat runs; an effect the other way counts as inactive or inconclusive; note: nearly all actives have a fitted effect of over 55% in size; note: potency is the fitted concentration of half-maximal effect). In short, it runs like this: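 P450-Glo CYP2D6 system: proluciferin substrate converted by enzyme to luciferin, read by luminescence proportional to activity. Enzyme-substrate mix with compound 10 min at room temperature, then NADPH regeneration 1 h before detection reagent.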
Cytochrome P450 2D6 (Homo sapiens), sequence (P10635 whole entry, looked up): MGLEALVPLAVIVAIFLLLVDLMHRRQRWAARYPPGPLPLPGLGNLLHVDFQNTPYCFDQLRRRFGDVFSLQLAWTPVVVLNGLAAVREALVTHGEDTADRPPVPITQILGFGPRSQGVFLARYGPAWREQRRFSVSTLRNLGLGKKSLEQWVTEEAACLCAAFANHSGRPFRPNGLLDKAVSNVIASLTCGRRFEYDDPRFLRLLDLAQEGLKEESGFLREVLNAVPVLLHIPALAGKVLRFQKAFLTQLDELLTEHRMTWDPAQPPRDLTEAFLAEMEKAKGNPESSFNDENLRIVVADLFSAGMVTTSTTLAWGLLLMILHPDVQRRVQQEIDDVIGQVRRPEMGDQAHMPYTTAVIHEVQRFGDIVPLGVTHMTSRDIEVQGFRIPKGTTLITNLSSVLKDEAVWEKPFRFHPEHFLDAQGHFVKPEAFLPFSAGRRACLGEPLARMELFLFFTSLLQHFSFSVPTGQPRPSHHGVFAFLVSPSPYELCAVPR

For experiment [16], the target named is Cytochrome P450 3A4 (Homo sapiens) (UniProt P08684). Kind of experiment: Cytochrome P450 family 3 subfamily A member 4 (CYP3A4) small molecule antagonists: luciferase qHTS assay (AID 1645841; active = well fitted curve in the direction sought with a large enough effect in the repeat runs; an effect the other way counts as inactive or inconclusive; note: nearly all actives have a fitted effect of over 45% in size). In short, it runs like this: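 P450-Glo CYP3A4 enzyme with proluciferin substrate was preincubated with DMSO-dissolved compounds for 10 min at room temperature. NADPH regeneration solution started a 1 h reaction. Detection reagent stopped it, and luminescence was read after 20 min.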
Cytochrome P450 3A4 (Homo sapiens), sequence (P08684 whole entry, looked up): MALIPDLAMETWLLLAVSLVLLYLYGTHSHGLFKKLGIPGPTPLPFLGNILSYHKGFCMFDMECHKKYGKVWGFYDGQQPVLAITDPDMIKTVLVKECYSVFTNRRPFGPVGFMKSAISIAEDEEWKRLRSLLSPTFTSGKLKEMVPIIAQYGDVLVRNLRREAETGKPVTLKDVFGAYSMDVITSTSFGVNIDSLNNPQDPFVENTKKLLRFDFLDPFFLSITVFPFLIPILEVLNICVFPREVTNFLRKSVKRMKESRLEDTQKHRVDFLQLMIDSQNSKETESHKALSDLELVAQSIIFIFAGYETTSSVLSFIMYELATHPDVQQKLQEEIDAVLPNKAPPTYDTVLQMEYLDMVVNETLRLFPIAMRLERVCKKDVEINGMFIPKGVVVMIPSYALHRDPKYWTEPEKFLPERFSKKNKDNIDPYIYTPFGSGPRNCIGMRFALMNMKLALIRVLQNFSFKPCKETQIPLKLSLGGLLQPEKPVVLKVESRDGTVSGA

Experiment [17] can be described thus: Primary qHTS for inhibitors of nuclear receptor binding SET domain protein 2 (NSD2) in an isogenic RCH-ACV NSD2 p.E1099K mutant (9B) (AID 1645876). Note: nearly all actives have a fitted effect of over 70% in size.
The nature of experiment [18]: Primary qHTS for inhibitors of nuclear receptor binding SET domain protein 2 (NSD2) in an RCH-ACV wild type WT cells (2C) (AID 1645877). Note: nearly all actives have a fitted effect of over 70% in size.

The structures appear in SMILES notation. Results filed as inconclusive are left out. Activity calls are given as the source filed them. Unless noted, calls come from the whole dose curve; as a rule, active = well fitted curve in the direction sought with a large enough effect; inconclusive = small, poorly fitted or top-dose-only effect, or another doubt; inactive = no such curve, though single readings can be large; an effect the other way counts as inactive or inconclusive.

Calcium and integrin-binding protein 1 (Homo sapiens), sequence (Q99828 whole entry, looked up): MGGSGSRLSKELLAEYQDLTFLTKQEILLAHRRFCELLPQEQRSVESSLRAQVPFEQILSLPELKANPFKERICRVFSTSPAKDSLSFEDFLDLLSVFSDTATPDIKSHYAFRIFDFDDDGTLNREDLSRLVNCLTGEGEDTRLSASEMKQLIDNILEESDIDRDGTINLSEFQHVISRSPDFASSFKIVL
Single-stranded DNA cytosine deaminase (Homo sapiens), sequence (Q9GZX7 whole entry, looked up): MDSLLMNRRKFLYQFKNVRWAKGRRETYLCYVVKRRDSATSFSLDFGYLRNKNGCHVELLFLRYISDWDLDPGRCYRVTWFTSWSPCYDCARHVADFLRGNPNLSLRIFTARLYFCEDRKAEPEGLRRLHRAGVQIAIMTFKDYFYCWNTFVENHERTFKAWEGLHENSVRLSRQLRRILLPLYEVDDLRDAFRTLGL
N-terminal Xaa-Pro-Lys N-methyltransferase 1 (Homo sapiens), sequence (Q9BV86 whole entry, looked up): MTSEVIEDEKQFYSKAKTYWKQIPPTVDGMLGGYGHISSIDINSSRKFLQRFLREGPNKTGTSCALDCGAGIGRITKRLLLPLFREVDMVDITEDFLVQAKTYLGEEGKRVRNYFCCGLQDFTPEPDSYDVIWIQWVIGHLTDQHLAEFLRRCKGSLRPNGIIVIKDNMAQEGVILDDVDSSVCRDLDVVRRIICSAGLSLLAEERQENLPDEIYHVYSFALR
Protein phosphatase 1D (Homo sapiens), sequence (O15297 whole entry, looked up): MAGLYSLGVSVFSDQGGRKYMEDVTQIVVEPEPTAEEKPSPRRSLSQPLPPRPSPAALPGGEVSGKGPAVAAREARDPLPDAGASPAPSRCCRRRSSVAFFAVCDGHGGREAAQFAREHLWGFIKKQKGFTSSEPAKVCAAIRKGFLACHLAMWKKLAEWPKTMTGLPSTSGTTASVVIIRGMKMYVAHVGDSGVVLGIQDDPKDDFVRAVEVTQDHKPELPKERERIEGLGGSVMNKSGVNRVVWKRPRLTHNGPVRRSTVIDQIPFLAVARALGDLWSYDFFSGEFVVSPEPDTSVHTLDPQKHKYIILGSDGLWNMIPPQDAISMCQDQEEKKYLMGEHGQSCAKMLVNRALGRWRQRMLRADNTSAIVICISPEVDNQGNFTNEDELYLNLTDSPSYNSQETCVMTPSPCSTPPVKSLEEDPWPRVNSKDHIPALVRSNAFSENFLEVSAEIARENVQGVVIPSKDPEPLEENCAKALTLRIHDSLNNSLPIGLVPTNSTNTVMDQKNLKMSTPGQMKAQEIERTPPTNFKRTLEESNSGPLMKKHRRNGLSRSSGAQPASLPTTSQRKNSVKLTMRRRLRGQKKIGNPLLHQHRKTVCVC

Take `CN[C@H]1CC[C@@H](c2ccc(Cl)c(Cl)c2)c2ccccc21`: the call (in experiment [1]; in experiment [2]; in experiment [3]; in [4]; in experiment [5]; in the experiment with Papain (Carica papaya)) was inactive.

Consider `NCCCC(=O)O`, for which the result (in experiment [2]; in experiment [3]; in experiment [5]; in the experiment with Papain (Carica papaya)) was inactive.

As for `Oc1cccc(-c2c3nc(c(-c4cccc(O)c4)c4ccc([nH]4)c(-c4cccc(O)c4)c4nc(c(-c5cccc(O)c5)c5ccc2[nH]5)CC4)C=C3)c1`, the call in [6] was inactive.

In the case of `N#Cc1ccc(Nc2nc(-c3ccc(O)cc3O)cs2)cc1C(F)(F)F`, the Potency entry in experiment [7] is “inactive”. For the same molecule, the call in experiment [8], in experiment [9] and in [10] was inactive.

As for `O=C(O)CSc1cc(NS(=O)(=O)c2ccc(Br)cc2)c2ccccc2c1O`, the Potency in [11] was 84.9 µM (active); in [12], 47.8 µM (active). In addition, the molecule was called inactive in experiment [8] and in [10].

In the case of `CCc1ccccc1OC[C@@H](O)CN[C@H]1CCCc2ccccc21`, the Potency entry in experiment [13] was “inactive”.

Consider `CC(C)(C)c1ccc2c(c1)CC[C@H]2NC(=O)Nc1cccc2[nH]ncc12`, for which the Potency entry in [14] and in experiment [15] was “inactive” in each case.

As for `O=C(Nc1ccc(Cl)cc1)Nc1cccc(-c2cccc(N3CCCC3)n2)c1`, the Potency entry in experiment [14] is “inactive”. Moreover, the results for the Potency in experiment [15] and in experiment [13] were 6.74 µM (active) and 9.52 µM (active), respectively.

Take `O=[N+]([O-])c1cn2c(n1)OC[C@@H](OCc1ccc(-c3ccc(OC(F)(F)F)cc3)nc1)C2`: the Potency entry in experiment [14] and in [15] was “inactive” in each case.

As for `COc1ccccc1-c1ccc(-c2cn(C(=O)N3CCCCC3Cc3ccccc3)nn2)cc1` (configuration not stated), the Potency entry in experiment [14] and in experiment [15] was “inactive” throughout.

In the case of `CC1(C)Oc2ncnc(N)c2N=C1c1ccc(C23CCC(CC(=O)O)(CC2)CC3)cc1`, the Potency entry in experiment [14], in experiment [15], in experiment [16], in experiment [13], in experiment [17] and in experiment [18] was “inactive” throughout.

In the case of `O=C(c1cc(Cc2n[nH]c(=O)c3ccccc23)ccc1F)N1CCCNCC1`, the Potency result in [14] and in [15] was “inactive” throughout.
